Potency data for eight compounds are collected here from PubChem BioAssay (Tox21).

Several values for one entry are separate records, joined by “and”; a condition that tells them apart may be missing. Equal entries are not always repeated. Records with an inconclusive call do not appear. Some structures have more than one record in an assay (separate samples or runs), and their calls can disagree. Activity calls are given as the source filed them. Unless noted, calls follow the shape of the full dose curve.

Test [1] is described as follows: Nuclear factor erythroid 2-related factor 2/antioxidant responsive element (Nrf2/ARE) small molecule agonists: qHTS cell viability counter screen in human keratinocytes (AID 1919968; active = well fitted curve in the direction sought with a large enough effect in the repeat runs; an effect the other way counts as inactive or inconclusive; also: nearly all actives have a fitted effect of over 55% in size). In outline: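 CellTiter-Fluor fluorescence, read 1 h after reagent, gave viability in the same wells as the ARE-luciferase assay. KeratinoSens cells (1,500/well) had 23 h compound exposure at 37 C/5% CO2 following 5 h plating.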
On the technique in general: Quantitative high-throughput screening tests each substance at several concentrations.

A short description of test [2]: Nuclear factor erythroid 2-related factor 2/antioxidant responsive element (Nrf2/ARE) small molecule agonists: luciferase reporter gene qHTS assay in human keratinocytes (AID 1919969). Also: nearly all actives have a fitted effect of over 35% in size. Also: potency is read from the fitted curve at half-maximal effect. For orientation: Reporter assays use an easily measured gene product as a stand-in for the process of interest.
The target in test [3] is Gonadotropin-releasing hormone receptor (Homo sapiens) (UniProt P30968). In words: Human gonadotropin-releasing hormone receptor (GnRHR) small molecule agonists, calcium flux assay in GnRHR-HEK293 cells (AID 1920063). Also: nearly all actives have a fitted effect of over 35% in size. In a few lines: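 Agonist mode: compounds at 15 concentrations, in triplicate, went onto calcium dye-loaded GnRHR-HEK293 cells. Intracellular calcium was then followed as 480/540 nm fluorescence at 1 s intervals over 3 min.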
(Calcium assays in cells follow changes in intracellular calcium, usually with a dye or a luminescent sensor.)

For test [4], the target named is KiSS-1 receptor (Homo sapiens) (UniProt Q969F8). The test can be described thus: Human kisspeptin (KISS1R) small molecule agonists, calcium flux assay in KISS1R-HEK293 cells (AID 1920064; active = well fitted curve in the direction sought with a large enough effect in the repeat runs; an effect the other way counts as inactive or inconclusive). In outline:
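Agonist mode: intracellular calcium rise tracked at 1 s intervals over 3 min (480/540 nm) immediately after compound addition to dye-loaded KISS1R-HEK293 stable cells. Each compound tested at 15 concentrations in triplicate.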

Test [5] is described as follows: G protein-coupled receptor (GPCR) small molecule agonists, calcium flux assay: HEK293 wild type cell line counter screen (AID 1920065). In outline:
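Calcium flux counter screen: compound added in agonist mode at 15 concentrations in triplicate to dye-loaded parental HEK293 cells. Fluorescence (480/540) read kinetically for 3 min; ATP served as positive control.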

Test [6] in a line: p53 small molecule agonists, cell-based qHTS assay with human liver microsomes: qHTS cell viability counter screen (AID 1963579). Also: nearly all actives have a fitted effect of over 45% in size. In outline: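 Metabolically activated exposure: compounds, human liver microsomes and NADPH (0.5 mg/mL final apiece) were added to p53RE-bla cells seeded 5 h earlier, left 16 h at 37 C, and then assessed for viability by CellTiter-Glo luminescence.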

Test [7] in a line: p53 small molecule agonists, cell-based qHTS assay with rat liver microsomes: qHTS cell viability counter screen (AID 1963580). Also: nearly all actives have a fitted effect of over 45% in size. In a few lines: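 Cytotoxicity counter screen: intracellular ATP read by CellTiter-Glo luminescence in the p53 reporter wells. HCT-116 p53RE-bla cells were treated for 16 h at 37 C alongside rat liver microsomes and NADPH, each 0.5 mg/mL final.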
The nature of test [8]: p53 small molecule agonists, cell-based qHTS assay: qHTS cell viability counter screen (AID 1963581). Also: nearly all actives have a fitted effect of over 45% in size. In outline: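 Counter screen read by CellTiter-Glo luminescence (ATP content, 30 min at room temperature), run in the same wells as the beta-lactamase reporter read. HCT-116 p53RE-bla cells saw compounds for 16 h at 37 C.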
Test [9] concerns the target 5-hydroxytryptamine receptor 2A (Homo sapiens) (UniProt P28223). In words: 5-hydroxytryptamine receptor 2A (HTR2A) small molecule antagonists, cell-based qHTS assay (AID 1963586). Also: nearly all actives have a fitted effect of over 45% in size. In outline:
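CHO cells stably expressing human HTR2A were plated for 18 h at 37 C, then loaded with calcium dye for 1 h. Compounds were preincubated 5 min at room temperature before DOI (4 nM solution) was added. Kinetic fluorescence was read for 3 min.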

For test [10] the target is unchanged. The test can be described thus: 5-hydroxytryptamine receptor 2A (HTR2A) small molecule agonists, cell-based qHTS assay (AID 1963587). Also: nearly all actives have a fitted effect of over 30% in size. In outline: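 Kinetic calcium-flux fluorescence (2 min, 1 sec intervals) after compound addition in agonist mode. HTR2A-CHO cells were cultured 18 h, then dye-loaded 1 h at 37 C.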
Test [11] addresses Muscarinic acetylcholine receptor M1 (Homo sapiens) (UniProt P11229). The test can be described thus: Cholinergic receptor muscarinic 1 (CHRM1) small molecule antagonists, cell-based qHTS assay (AID 1963588). Also: nearly all actives have a fitted effect of over 40% in size. In a few lines: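 Compounds were tested at 15 concentrations in three independent runs. Dye-loaded CHRM1-CHO cells were exposed 5 min at room temperature before stimulation by acetylcholine added at 50nM. Intracellular calcium was read kinetically on FDSS for 3 min.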

The target is the same in test [12]. The test can be described thus: Cholinergic receptor muscarinic 1 (CHRM1) small molecule agonists, cell-based qHTS assay (AID 1963589). Also: nearly all actives have a fitted effect of over 35% in size. In a few lines: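 Agonist-mode calcium-flux screen: compounds at 15 concentrations, three independent runs, were pin-transferred onto dye-loaded human CHRM1-CHO cells. Fluorescence was then recorded kinetically every second over minutes.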

Test [13] in a line: cAMP Responsive Elements (CRE) small molecule agonists, cell-based qHTS assay (AID 1963590). In a few lines: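 Agonist mode: compound added to CRE-bla HEK 293T cells (2,000/well, 18 h after plating) for 3 h at 37 C/5% CO2. Reporter activity detected via FRET beta-lactamase substrate, 2 h room-temperature loading.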
Test [14] in a line: cAMP Responsive Elements (CRE) small molecule antagonists, cell-based qHTS assay (AID 1963591; active = well fitted inhibition curve with a large enough effect in the signal ratio in the repeat runs, not every such curve was filed as active; the % refers to the signal ratio). In outline:
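Antagonist mode: compounds are added alongside the adenylyl cyclase activator NKH477 (0.25 uM final) to CRE-bla HEK293T cells for 3 h. LiveBLAzer FRET substrate, 2 h at room temperature, reports bla expression.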

For test [15], the target named is Beta-2 adrenergic receptor (Homo sapiens) (UniProt P07550). In words: Adrenergic beta2 receptor (ADRB2) small molecule antagonists, cell-based qHTS assay (AID 1963592). Also: series mostly up to about 92 µM; nearly all actives have a fitted effect of over 50% in size. In a few lines: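 Assay format: CHO-ADRB2 cells, 18-20hr seeding at 37C/5% CO2, then compound plus 1nM isoproterenol agonist mix for 0.5hr RT. Homogeneous time-resolved fluorescence cAMP detection after 1hr, expressed as 665/615 nm ratio.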

Test [16] has the same target. In words: Adrenergic beta2 receptor (ADRB2) small molecule agonists, cell-based qHTS assay (AID 1963593).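 Also: CHO cells stably overexpressing human ADRB2.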 In outline: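 CHO cells stably over-expressing ADRB2 were plated overnight at 37C, then dosed with compounds plus a stimulation mix containing 100uM IBMX and 25uM Ro-20-1724 for 0.5hr at room temperature. cAMP was measured by HTRF competition, 1hr.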
The target in test [17] is D(2) dopamine receptor (Homo sapiens) (UniProt P14416). The test can be described thus: Dopamine D2 receptor (DRD2) small molecule antagonists, cell-based qHTS assay (AID 1963595; active = well fitted inhibition curve with a large enough effect in the signal ratio in the repeat runs, with a control signal flat; the % refers to the signal ratio). In outline:
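HEK293 cells stably expressing DRD2 were preincubated with 0.1 mM Ro20-1724, then with compound for 10 min at room temperature. Cells were stimulated with 200 nM NKH477 plus 12 nM quinpirole for 30 min, and cAMP was read by HTRF.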

The target is the same in test [18]. The test can be described thus: Dopamine D2 receptor (DRD2) small molecule agonists, cell-based qHTS assay (AID 1963594). Also: nearly all actives have a fitted effect of over 35% in size. In outline: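 cAMP accumulation in DRD2-HEK293 cells measured by HTRF after 1 h detection; compounds added 10 min before NKH477 (200nM […]) forskolin-analogue stimulation, 30 min at room temperature, with Ro20-1724 present at 0.1 mM final.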

The nature of test [19]: p53 small molecule agonists, cell-based qHTS assay (AID 1963582; active = well fitted activation curve with a large enough effect in the signal ratio in the repeat runs, not every such curve was filed as active; the % refers to the signal ratio). In a few lines:
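Read-out is beta-lactamase FRET fluorescence after 2 h at room temperature with LiveBLAzer B/G substrate. p53 response element-bla cells were treated 16 h at 37 C with compounds in DMSO, added 5 h after seeding.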

The nature of test [20]: p53 small molecule agonists, cell-based qHTS assay with rat liver microsomes (AID 1963578). In a few lines:
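Agonist mode in p53RE-bla reporter cells, with compounds co-incubated 16 h at 37 C alongside 0.5 mg/mL rat liver microsomes and 0.5 mg/mL NADPH (final), followed by a 2 h LiveBLAzer detection step.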

Sequence of Beta-2 adrenergic receptor (Homo sapiens) (P07550 whole entry, looked up): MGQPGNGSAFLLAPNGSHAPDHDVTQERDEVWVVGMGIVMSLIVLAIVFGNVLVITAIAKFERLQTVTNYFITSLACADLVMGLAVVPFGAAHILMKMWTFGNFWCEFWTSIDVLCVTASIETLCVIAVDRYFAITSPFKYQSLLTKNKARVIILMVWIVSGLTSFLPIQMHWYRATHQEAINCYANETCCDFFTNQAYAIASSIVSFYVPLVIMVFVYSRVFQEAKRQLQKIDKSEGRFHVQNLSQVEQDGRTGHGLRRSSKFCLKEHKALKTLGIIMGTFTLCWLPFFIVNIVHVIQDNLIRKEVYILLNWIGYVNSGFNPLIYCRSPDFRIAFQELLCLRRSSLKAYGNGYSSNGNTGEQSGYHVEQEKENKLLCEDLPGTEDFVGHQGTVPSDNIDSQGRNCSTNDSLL
Sequence of D(2) dopamine receptor (Homo sapiens) (P14416 whole entry, looked up): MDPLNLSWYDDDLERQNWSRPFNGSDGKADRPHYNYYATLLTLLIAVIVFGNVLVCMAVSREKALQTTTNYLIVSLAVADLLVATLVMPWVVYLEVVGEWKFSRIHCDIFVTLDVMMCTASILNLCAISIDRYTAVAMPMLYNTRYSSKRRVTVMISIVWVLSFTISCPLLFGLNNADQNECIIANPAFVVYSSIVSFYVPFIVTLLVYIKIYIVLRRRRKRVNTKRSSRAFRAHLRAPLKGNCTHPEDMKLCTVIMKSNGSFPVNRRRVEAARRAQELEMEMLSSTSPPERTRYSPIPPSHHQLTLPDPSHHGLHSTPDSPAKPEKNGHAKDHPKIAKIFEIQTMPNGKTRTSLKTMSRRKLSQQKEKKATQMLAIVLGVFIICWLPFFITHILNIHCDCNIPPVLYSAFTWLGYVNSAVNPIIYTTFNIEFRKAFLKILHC
Sequence of Gonadotropin-releasing hormone receptor (Homo sapiens) (P30968 whole entry, looked up): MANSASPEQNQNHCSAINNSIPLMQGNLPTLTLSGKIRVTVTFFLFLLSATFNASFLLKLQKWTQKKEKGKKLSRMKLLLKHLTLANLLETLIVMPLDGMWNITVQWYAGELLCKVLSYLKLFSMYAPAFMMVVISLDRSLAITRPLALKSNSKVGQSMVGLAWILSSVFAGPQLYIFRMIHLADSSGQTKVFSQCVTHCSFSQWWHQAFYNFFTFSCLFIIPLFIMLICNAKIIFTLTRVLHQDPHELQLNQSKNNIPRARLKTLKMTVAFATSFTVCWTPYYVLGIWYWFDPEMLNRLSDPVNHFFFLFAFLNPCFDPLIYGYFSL
Sequence of 5-hydroxytryptamine receptor 2A (Homo sapiens) (P28223 whole entry, looked up): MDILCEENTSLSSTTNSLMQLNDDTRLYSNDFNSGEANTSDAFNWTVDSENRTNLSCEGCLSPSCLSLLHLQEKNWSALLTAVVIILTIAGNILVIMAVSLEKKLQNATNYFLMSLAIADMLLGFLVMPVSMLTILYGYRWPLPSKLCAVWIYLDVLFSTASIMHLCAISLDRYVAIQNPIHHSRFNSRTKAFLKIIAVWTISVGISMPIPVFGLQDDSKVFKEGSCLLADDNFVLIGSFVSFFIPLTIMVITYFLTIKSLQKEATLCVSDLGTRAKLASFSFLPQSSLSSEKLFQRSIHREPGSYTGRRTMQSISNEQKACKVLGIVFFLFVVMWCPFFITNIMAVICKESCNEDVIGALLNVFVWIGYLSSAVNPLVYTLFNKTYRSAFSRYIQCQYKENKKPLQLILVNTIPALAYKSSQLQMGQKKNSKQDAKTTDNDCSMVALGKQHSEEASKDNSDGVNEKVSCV
Sequence of KiSS-1 receptor (Homo sapiens) (Q969F8 whole entry, looked up): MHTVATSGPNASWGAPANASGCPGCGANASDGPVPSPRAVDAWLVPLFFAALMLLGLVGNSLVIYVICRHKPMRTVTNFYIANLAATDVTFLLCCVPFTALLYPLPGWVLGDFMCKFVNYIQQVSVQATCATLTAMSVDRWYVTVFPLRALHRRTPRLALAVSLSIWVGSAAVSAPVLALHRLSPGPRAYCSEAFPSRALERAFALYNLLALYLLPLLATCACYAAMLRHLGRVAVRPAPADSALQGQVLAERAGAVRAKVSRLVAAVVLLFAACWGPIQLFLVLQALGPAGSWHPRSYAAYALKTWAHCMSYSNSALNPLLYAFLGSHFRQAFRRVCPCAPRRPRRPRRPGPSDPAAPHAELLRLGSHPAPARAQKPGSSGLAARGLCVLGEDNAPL
Sequence of Muscarinic acetylcholine receptor M1 (Homo sapiens) (P11229 whole entry, looked up): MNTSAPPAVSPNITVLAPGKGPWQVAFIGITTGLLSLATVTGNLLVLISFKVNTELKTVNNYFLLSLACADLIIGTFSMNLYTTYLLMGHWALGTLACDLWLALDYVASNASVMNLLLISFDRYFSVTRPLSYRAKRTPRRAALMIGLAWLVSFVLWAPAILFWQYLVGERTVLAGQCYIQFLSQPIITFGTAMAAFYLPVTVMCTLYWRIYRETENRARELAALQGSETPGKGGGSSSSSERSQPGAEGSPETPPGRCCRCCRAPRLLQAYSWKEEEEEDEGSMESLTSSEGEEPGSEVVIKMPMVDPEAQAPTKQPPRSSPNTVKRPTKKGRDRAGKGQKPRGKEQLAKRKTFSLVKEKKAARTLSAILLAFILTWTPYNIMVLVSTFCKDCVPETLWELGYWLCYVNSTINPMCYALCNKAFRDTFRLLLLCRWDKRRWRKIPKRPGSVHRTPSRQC

Turning to `CNC(=O)CSP(=S)(OC)OC`, the Potency result in [1], in [2], in test [3], in [4], in test [5] and in test [6] was “inactive” each time. For the same compound, the Potency result in test [7], in [8], in [9], in test [10], in test [11] and in [12] was “inactive” throughout. For the same compound, the Potency entry in test [13], in test [14], in test [15], in test [16] and in test [17] was “inactive” each time.

As to `O=c1[nH]c(=O)n(Cl)c(=O)n1Cl`, the Potency entry in [1], in [2], in test [3], in [4], in test [5] and in [6] was “inactive” each time. Besides, the Potency result in [7], in test [8], in test [9], in test [10], in [11] and in test [12] was “inactive” each time. The Potency result in [13], in test [14], in [15] and in test [18] was “inactive” in each case.

As for `Clc1cccc(Cl)c1`, the Potency result in [1], in test [2], in test [3], in test [4], in test [5] and in test [6] was “inactive” in each case. The Potency result in [7], in test [8], in test [9], in test [10], in test [11] and in test [12] was “inactive” throughout. Further, the Potency entry in test [13], in [14], in test [15], in test [16], in [18] and in [17] was “inactive” each time.

Take `COP(N)(=O)SC` (stereo unspecified): the Potency result in [1], in [2], in [3], in test [4], in test [5] and in test [6] was “inactive” in each case. Moreover, the Potency entry in test [7], in [8], in test [19], in [9], in test [10] and in test [11] was “inactive” in each case. In addition, the Potency result in test [12], in test [13], in test [14], in [15], in [16] and in test [18] was “inactive” in each case. In test [17], the Potency entry is “inactive”.

For `CCOC(=O)CC(SP(=O)(OC)OC)C(=O)OCC` (stereo unspecified), the Potency entry in test [1], in test [3], in test [4], in test [5], in [6] and in test [7] was “inactive” in each case. In addition, the Potency result in test [8], in [19], in [9], in [11], in [12] and in test [13] was “inactive” in each case. The Potency entry in test [14], in test [15], in test [18] and in test [17] was “inactive” in each case. The Potency entry in test [2] was “inactive and 61.1 µM (active)”.

In the case of `N#Cc1ccccc1Cl`, the Potency entry in test [1], in test [2], in [3], in test [4], in test [5] and in [20] was “inactive” each time. Further, the Potency result in test [8], in test [19], in [9], in test [10], in test [11] and in test [12] was “inactive” throughout. Moreover, the Potency result in test [13], in [14], in [15], in test [18] and in test [17] was “inactive” in each case.

Regarding `CCCC[N+]1(C)CCCCC1`, the Potency entry in test [1], in test [2], in test [3], in test [4], in test [5] and in [6] was “inactive” throughout. Moreover, the Potency result in [7], in test [8], in test [10], in test [11], in [12] and in test [13] was “inactive” each time. The Potency result in test [14], in [15], in test [16], in [18] and in test [17] was “inactive” throughout.

For `O=C(O)COc1cc(Cl)c(Cl)cc1Cl`, the Potency result in [1], in [2], in test [3], in test [4], in test [5] and in test [6] was “inactive” in each case. The Potency result in test [7], in test [8], in test [9], in test [10], in [11] and in [12] was “inactive” in each case. Besides, the Potency entry in [15], in test [18] and in [17] was “inactive” throughout.
